Where “and” joins values, the source holds several entries; their conditions need not be identical. Identical values can stand only once. Records with an inconclusive call do not appear. A call without a number means that no potency is given here. Some structures have more than one record in an assay (separate samples or runs), and their calls can disagree. Calls of active or inactive are those of the source. Unless noted, calls follow the shape of the dose curve; as a rule, active = well fitted curve in the direction sought with a large enough effect in the repeat runs; inconclusive = weak or mixed curves; inactive = no such curve, though single readings can be large; an effect the other way counts as inactive or inconclusive.
Assays:
[1] = qHTS assay to identify small molecule antagonists of the glucocorticoid receptor (GR) signaling pathway - cell viability counter screen (AID 720693); also: nearly all actives have a fitted effect of over 55% in size; also: potency is read from the fitted curve at half-maximal effect
[2] = qHTS assay for identifying genotoxic compounds that show differential cytotoxicity against isogenic chicken DT40 cell lines with known DNA damage response pathways - wild type cell line (AID 743012); also: nearly all actives have a fitted effect of over 60% in size; also: potency is read from the fitted curve at half-maximal effect
Procedure, shortened: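 First, wild type DT40 cells were plated at 300 per well and equilibrated about 0.5 h at 37 C/5% CO2. Next, compounds in DMSO were added and exposure lasted 40 h. Finally, CellTiter-Glo was added for 30 min at room temperature and luminescence recorded.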

[3] = qHTS assay for identifying genotoxic compounds that show differential cytotoxicity against isogenic chicken DT40 cell lines with known DNA damage response pathways - Rev3 mutant cell line (AID 743014); also: nearly all actives have a fitted effect of over 55% in size; also: potency is read from the fitted curve at half-maximal effect
[4] = qHTS assay for identifying genotoxic compounds that show differential cytotoxicity against isogenic chicken DT40 cell lines with known DNA damage response pathways - Rad54/Ku70 mutant cell line (AID 743015); also: nearly all actives have a fitted effect of over 60% in size; also: potency is read from the fitted curve at half-maximal effect
[5] = qHTS assay to identify small molecule antagonists of the androgen receptor (AR) signaling pathway - cell viability counter screen (AID 743033; also: nearly all actives have a fitted effect of over 45% in size; also: potency is read from the fitted curve at half-maximal effect)
[6] = qHTS assay to identify small molecule antagonists of the androgen receptor (AR) signaling pathway using the MDA cell line - cell viability counter screen (AID 743041; also: nearly all actives have a fitted effect of over 45% in size)
Procedure, shortened: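 R1881-driven MDA-kb2 AR-luc cells, 3,000/well, were dosed with library compounds for 16 h; cell health came from CellTiter-Fluor fluorescence in the reporter wells.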

[7] = target: Androgen receptor (Homo sapiens) (UniProt P10275); experiment: qHTS assay to identify small molecule antagonists of the androgen receptor (AR) signaling pathway (AID 743035; active = well fitted inhibition curve with a large enough effect in the signal ratio in the repeat runs, not every such curve was filed as active; the % refers to the signal ratio)
Androgen receptor (Homo sapiens), sequence (P10275 whole entry, looked up): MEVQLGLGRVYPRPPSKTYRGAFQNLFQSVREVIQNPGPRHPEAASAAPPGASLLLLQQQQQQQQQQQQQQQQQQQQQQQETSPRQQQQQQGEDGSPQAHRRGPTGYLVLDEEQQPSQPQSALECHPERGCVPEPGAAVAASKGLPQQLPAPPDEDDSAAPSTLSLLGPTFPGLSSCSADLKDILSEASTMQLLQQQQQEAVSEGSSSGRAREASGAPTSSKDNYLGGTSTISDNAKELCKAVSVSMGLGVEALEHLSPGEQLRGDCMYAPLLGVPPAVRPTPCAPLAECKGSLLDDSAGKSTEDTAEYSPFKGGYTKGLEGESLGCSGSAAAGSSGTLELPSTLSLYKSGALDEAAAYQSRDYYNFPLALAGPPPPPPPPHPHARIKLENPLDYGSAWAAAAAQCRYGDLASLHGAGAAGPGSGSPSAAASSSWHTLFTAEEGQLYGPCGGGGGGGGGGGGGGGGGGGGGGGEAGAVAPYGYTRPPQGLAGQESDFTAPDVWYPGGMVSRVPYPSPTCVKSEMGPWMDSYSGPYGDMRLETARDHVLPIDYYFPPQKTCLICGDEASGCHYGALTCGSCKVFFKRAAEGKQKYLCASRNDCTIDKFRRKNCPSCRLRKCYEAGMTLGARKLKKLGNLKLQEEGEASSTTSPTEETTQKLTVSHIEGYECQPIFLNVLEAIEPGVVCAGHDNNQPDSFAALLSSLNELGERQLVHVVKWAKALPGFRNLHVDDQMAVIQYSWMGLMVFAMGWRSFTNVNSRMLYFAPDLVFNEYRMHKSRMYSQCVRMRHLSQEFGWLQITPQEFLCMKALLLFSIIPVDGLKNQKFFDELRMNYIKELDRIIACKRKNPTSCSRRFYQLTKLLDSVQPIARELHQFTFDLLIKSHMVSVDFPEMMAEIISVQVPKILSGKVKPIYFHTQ
Procedure, shortened: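 Beta-lactamase FRET read (2 h RT incubation with LiveBLAzer B/G) following 16 h of compound plus R1881 treatment of AR-UAS-bla HEK293 cells, which had been pre-incubated 4 h at 37C.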

[8] = target: Androgen receptor (Homo sapiens) (UniProt P10275); experiment: qHTS assay to identify small molecule agonists of the androgen receptor (AR) signaling pathway (AID 743036; active = well fitted activation curve with a large enough effect in the signal ratio in the repeat runs, with a control signal flat, not every such curve was filed as active; the % refers to the signal ratio)
Procedure, shortened: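 Cell-based FRET reporter assay: HEK293 line with a UAS-beta-lactamase construct, compounds added in DMSO, 16 h exposure at 37C, then 2 h substrate step at room temperature and fluorescence intensity read.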

[9] = target: Androgen receptor (Homo sapiens) (UniProt P10275); experiment: qHTS assay to identify small molecule agonists of the androgen receptor (AR) signaling pathway using the MDA cell line (AID 743040; also: nearly all actives have a fitted effect of over 20% in size; also: potency is read from the fitted curve at half-maximal effect)
Procedure, shortened: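 After a 5 h incubation at 37C and 0% CO2, MDA-kb2 reporter cells were dosed with compounds in DMSO and kept 16 h under the same conditions. Luciferase activity was then read as luminescence with ONE-Glo.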

[10] = target: Androgen receptor (Homo sapiens) (UniProt P10275); experiment: qHTS assay to identify small molecule antagonists of the androgen receptor (AR) signaling pathway using the MDA cell line (AID 743042; also: nearly all actives have a fitted effect of over 55% in size; also: potency is read from the fitted curve at half-maximal effect)
Procedure, shortened: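 Antagonist mode: compounds plus R1881 agonist added to MDA-kb2 AR-luc cells, incubated 16 h at 37C. Luciferase reporter luminescence quantified, with multiplexed CellTiter-Fluor readout for cell viability.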

Structure (SMILES) | Potency [1] | Potency [2] | Potency [3] | Potency [4] | Potency [5] | Potency [6] | Potency [7] | outcome [8] | Potency [9] | Potency [10]
CCCCCCCCCCCCCCN(C)C | inactive | inactive | inactive | inactive | inactive | inactive |  |  |  | 
CC(C)N=C=NC(C)C | inactive | inactive | inactive | inactive | inactive | inactive |  |  |  | 
O=C(O)CO | inactive | inactive | inactive | inactive | inactive | inactive |  |  |  | 
C/C(C=O)=C\c1ccccc1 | inactive | inactive | inactive | inactive | inactive | inactive |  |  |  | 
COc1ccc(-c2cc(C(F)F)nn2-c2ccc(S(N)(=O)=O)cc2)cc1F | inactive | inactive | inactive | inactive | inactive | inactive |  |  |  | 
CC12CC3CC(C)(C1)CC(N)(C3)C2 | inactive | 26.6 µM (active) | 29.8 µM (active) | 29.8 µM (active) | inactive |  |  |  |  | 
Cc1ccc2nc(N)[nH]c(=O)c2c1Sc1ccncc1 | inactive | 1.88 µM (active) | 0.944 µM (active) | 0.596 µM (active) | inactive | inactive |  |  |  | 
CCCOC(=O)c1c(Cl)c(Cl)c(Cl)c(Cl)c1C(=O)OCCC | inactive | 54.5 µM (active) | 61.1 µM (active) | 61.1 µM (active) |  |  |  |  |  | 
CC(CCc1ccc(O)cc1)NCCc1ccc(O)c(O)c1 (stereo not given) | inactive | 13.3 µM (active) | 26.6 µM (active) | 23.7 µM (active) |  |  |  |  |  | 
O=C1CC[C@@H](C(=O)O)N1 | inactive | inactive | inactive | inactive | inactive |  | inactive | inactive | inactive | inactive
CCCCCCCCCCCCCC(=O)OCC(O)CO (stereo not given) | inactive | inactive | 43.3 µM (active) | 43.3 µM (active) | inactive | inactive | inactive | inactive | inactive | inactive
CCCC(=O)OC(=O)CCC | inactive | inactive | inactive | inactive | inactive | inactive |  |  |  | 
O=C(O)CN1C(=O)c2cccc3cccc(c23)C1=O | inactive | inactive | inactive | inactive | inactive | inactive |  |  |  | 
CC1CCCC(=O)C1=O (stereo not given) | inactive | inactive | inactive | inactive | inactive | inactive | inactive | inactive | inactive | inactive
c1ccc2sc(SSc3nc4ccccc4s3)nc2c1 | inactive | inactive | inactive | inactive | inactive | inactive |  |  |  | 
CCN(CC)CCNC(=O)c1cc(Cl)c(N)cc1OC | inactive | inactive | inactive | inactive | inactive | inactive |  |  |  | 
CC(C)COC(=O)COc1cc(Cl)c(Cl)cc1Cl | inactive | inactive | inactive | inactive | inactive | inactive |  |  |  | 
CC(=O)OCC(C)C | inactive | inactive | inactive | inactive | inactive | inactive |  | inactive |  | inactive
O=C(O)/C=C/c1ccc(O)c(O)c1 | inactive | inactive | inactive | inactive | inactive | inactive |  |  | 27.5 µM (active) | inactive
O=C(O)c1cccc(Oc2ccccc2)c1 | inactive | inactive | inactive | inactive | inactive | inactive |  |  |  | 
CC1=C2[C@@H]([C@H](C)CC[C@H]2/C=C(\C)C(=O)O)[C@H](O)C1 | inactive | inactive | inactive | inactive | inactive | inactive |  |  |  | 
C=CCOC(=O)COCCC(C)C | inactive | inactive | inactive | inactive | inactive | inactive |  |  |  | 
CC(=O)C(C)=O | inactive | inactive | inactive | inactive | inactive | inactive |  |  |  | 
CC(C)(C)CCCCCCOC(=O)c1ccccc1C(=O)OCCCCCCC(C)(C)C | inactive | inactive | inactive | inactive | inactive | inactive |  |  |  | 
CCN(CC)c1ccc(C(=C2C=CC(=[N+](CC)CC)C=C2)c2ccc(S(=O)(=O)O)cc2S(=O)(=O)[O-])cc1 | 21.9 µM (active) | 24.3 µM (active) | inactive | inactive | 21.9 µM (active) | inactive | inactive | inactive | inactive | inactive
COc1ccc(-c2cc(=S)ss2)cc1 | inactive | 26.6 µM (active) |  |  |  |  |  |  |  | 

Structure (SMILES) | Potency [1] | Potency [2] | Potency [3] | Potency [4] | Potency [5] | Potency [6] | Potency [7] | outcome [8] | Potency [9] | Potency [10]
CCC(Cl)CC(Cl)C(Cl)C(Cl)C(Cl)C(C)Cl (stereo not given) | inactive | inactive | inactive | inactive | inactive | inactive |  |  | inactive | inactive
CC(C)N(C)C | inactive | inactive | inactive | inactive | inactive | inactive |  |  |  | 
Cc1cccc(C)c1NC(=O)c1cc(S(N)(=O)=O)c(Cl)cc1O | inactive | inactive | inactive | inactive | inactive | inactive |  |  |  | 
CSSc1ccoc1C | inactive | 19.2 µM (active) | 34.2 µM (active) | 19.2 µM (active) | inactive | inactive |  |  |  | 
O=NN(CCCl)C(=O)NCCCl | inactive | inactive | inactive | inactive | inactive | inactive |  | inactive | inactive | inactive
CC[C@H]1OC(=O)[C@H](C)[C@@H](O[C@H]2C[C@@](C)(OC)[C@@H](O)[C@H](C)O2)[C@H](C)[C@@H](O[C@@H]2O[C@H](C)C[C@H](N(C)C)[C@H]2O)[C@](C)(O)C[C@@H](C)C(=O)[C@H](C)[C@@H](O)[C@]1(C)O | inactive | inactive | inactive | inactive | inactive | inactive |  |  |  | 
O=S(=O)(O)CO | inactive | inactive | inactive | inactive | inactive | inactive |  |  |  | 
COc1cc(NCc2ccc3nc(N)nc(N)c3c2C)cc(OC)c1OC | inactive | 0.133 µM (active) | 0.15 µM (active) | 0.266 µM (active) | 0.674 µM (active) | inactive |  |  |  | 
CNS(=O)(=O)c1cc(C(=O)N2CCC(CCN3C4CCC3CC(n3c(C)nc5ccccc53)C4)(c3cccc(F)c3)CC2)c(Cl)cc1F (stereo not given) | 54.9 µM (active) | 3.06 µM (active) | 5.45 µM (active) | 6.11 µM (active) | 15.5 µM (active) |  |  |  | inactive | 34.4 µM (active)
Nc1ccc(F)cc1 | inactive | inactive | inactive | inactive | inactive | inactive | inactive | inactive | inactive | inactive
BrC(Br)C(Br)Br | inactive | inactive | inactive |  | inactive | inactive | inactive | inactive | inactive | inactive
CC[C@H]1OC(=O)[C@H](C)[C@@H](O[C@H]2C[C@@](C)(OC)[C@@H](O)[C@H](C)O2)[C@H](C)[C@@H](O[C@@H]2O[C@H](C)C[C@H](N(C)C)[C@H]2O)[C@](C)(O)C[C@@H](C)/C(=N\OCOCCOC)[C@H](C)[C@@H](O)[C@]1(C)O | inactive | inactive and 14.3 µM (active) | inactive and 8.07 µM (active) | inactive and 14.3 µM (active) |  | inactive |  |  |  | 
Cc1cccc2sc(N)nc12 | inactive | inactive | inactive | inactive | inactive | inactive |  |  |  | 
O=C(c1ccccc1)C1CCC1 | inactive | inactive | inactive | inactive | inactive | inactive |  |  |  | 
CC(CO)(CO)C(=O)O | inactive | inactive | inactive | inactive | inactive | inactive |  |  |  | 
C1CCCCC1 | inactive | inactive | inactive | inactive | inactive | inactive |  |  |  | 
COC(OC)OC | inactive | inactive | inactive | inactive | inactive | inactive |  |  |  | 
CC(=O)c1ccc[nH]1 | inactive | inactive | inactive | inactive |  | inactive |  | inactive | inactive | inactive
CC(CN(CCN(CC(C)OCCO)CC(C)OCCO)CC(C)OCCO)OCCO (stereo not given) | inactive | 18.6 µM (active) | 10.5 µM (active) | 20.9 µM (active) |  | inactive |  |  |  | 
O=[N+]([O-])C1(Br)COCOC1 | inactive | 12.2 µM (active) | 21.7 µM (active) | 21.7 µM (active) |  | inactive |  |  |  | 
CCSC(=O)N(CC)CC | inactive | inactive | inactive | inactive |  | inactive |  |  |  | 
CC(C)c1ccc(C#N)cc1 | inactive | inactive | inactive | inactive | inactive | inactive |  |  |  | 
CCCCCc1ccco1 | inactive | 39.8 µM (active) | 44.7 µM (active) | 31.6 µM (active) |  | inactive |  |  |  | 
O=C1OC(=O)c2c(Br)c(Br)c(Br)c(Br)c21 | inactive | inactive | inactive | inactive |  | inactive |  |  |  | 
CC1CCCO1 (stereo not given) | inactive | inactive | inactive | inactive | inactive | inactive |  |  |  | 
